Results with a measured potency or affinity are listed apart. Active and inactive are the calls of the source.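 The calls were made as follows: active = compound that boosts KCNQ2 potassium channel current at some tested dose and yields a dose response curve; inactive = no boost at any tested dose or no curve.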
Target: Potassium voltage-gated channel subfamily KQT member 2 (Rattus norvegicus) (UniProt O88943)
Assay: KCNQ2 channel activators, analog series, SAR follow-up, automated patch clamp, KCNQ2-CHO cells (AID 493113)
Conditions: automated patch clamp current potentiation; series mostly up to 30 µM; potentiation: at the top concentration

Sequence of Potassium voltage-gated channel subfamily KQT member 2 (Rattus norvegicus) (O88943 whole entry, looked up): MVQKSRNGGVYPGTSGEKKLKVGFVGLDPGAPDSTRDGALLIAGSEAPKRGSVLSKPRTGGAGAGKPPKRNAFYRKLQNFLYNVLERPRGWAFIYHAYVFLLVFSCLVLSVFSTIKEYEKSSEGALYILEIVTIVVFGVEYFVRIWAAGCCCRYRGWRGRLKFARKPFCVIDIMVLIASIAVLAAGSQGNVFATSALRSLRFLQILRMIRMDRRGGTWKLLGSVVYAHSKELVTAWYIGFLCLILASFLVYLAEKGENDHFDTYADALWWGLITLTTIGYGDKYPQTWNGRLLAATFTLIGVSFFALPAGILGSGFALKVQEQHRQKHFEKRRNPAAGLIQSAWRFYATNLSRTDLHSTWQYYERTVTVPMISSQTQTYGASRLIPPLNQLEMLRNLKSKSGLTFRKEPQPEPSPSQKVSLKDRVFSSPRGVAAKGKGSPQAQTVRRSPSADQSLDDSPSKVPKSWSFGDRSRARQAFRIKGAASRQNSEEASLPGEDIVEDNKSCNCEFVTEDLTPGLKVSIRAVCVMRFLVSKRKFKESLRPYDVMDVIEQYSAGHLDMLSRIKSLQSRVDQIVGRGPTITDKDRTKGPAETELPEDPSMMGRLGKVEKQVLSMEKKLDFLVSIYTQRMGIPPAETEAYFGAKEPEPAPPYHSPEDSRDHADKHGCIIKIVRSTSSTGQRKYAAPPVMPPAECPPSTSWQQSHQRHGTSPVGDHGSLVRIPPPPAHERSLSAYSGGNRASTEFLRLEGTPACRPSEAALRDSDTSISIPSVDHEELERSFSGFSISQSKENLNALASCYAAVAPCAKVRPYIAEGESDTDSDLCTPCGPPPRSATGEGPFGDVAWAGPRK

potentiation, inactive:
O=C(Nc1ccccn1)C1CC2CCC1C2 (configuration not stated) 32.3, Cc1cc(C)c(NC(=O)c2ccc(Cl)c(Cl)c2)c(C)c1 50.9, Cc1cc(C)cc(NC(=O)C2CC3CCC2C3)c1 (configuration not stated) 47.4, O=C(Nc1ccccc1)C1CC2CCC1C2 (configuration not stated) 136, Cc1cc(C)c(NC(=O)c2ccc3ccccc3c2)c(C)c1 6.32, Cc1cc(C)c(NC(=O)C(C)(C)C)c(C)c1 38.5, O=C(Nc1ccc(C(F)(F)F)cc1)C1CC2CCC1C2 (configuration not stated) 18, O=C(Nc1ccc(F)cc1)C1CC2CCC1C2 (configuration not stated) 61, Cc1cc(C)c(NC(=O)c2cc(C(F)(F)F)cc(C(F)(F)F)c2)c(C)c1 -15.3, Cc1cc(C)c(NC(=O)C23CCC(C)(C(=O)O2)C3(C)C)c(C)c1 (configuration not stated) -19.5, Cc1cc(C)c(NC(=O)C23CC4CC(CC(C4)C2)C3)c(C)c1 41.6, Cc1cc(C)c(NC(=O)c2ccc(C(F)(F)F)cc2)c(C)c1 32.3, Cc1ccc(C(=O)Nc2c(C)cc(C)cc2C)cc1 24.6, Cc1cc(C)c(NC(=O)c2cccc(C(F)(F)F)c2)c(C)c1 -47.8, CC(=O)Nc1c(C)cc(C)cc1C 103, CCC(=O)Nc1c(C)cc(C)cc1C 79.7, Cc1cc(C)c(NC(=O)c2ccccc2)c(C)c1 6.47
